Measured values published in PubChem BioAssay (Tox21).
Inconclusive results are not listed. Activity calls are given as the source filed them. Calls come from the whole dose curve; as a rule, active = well fitted curve in the direction sought with a large enough effect in the repeat runs; inconclusive = weak or mixed curves; inactive = no such curve, though single readings can be large; an effect the other way counts as inactive or inconclusive.

Columns and labels:
[1] = A CellTox Green Cytotoxicity Assay to monitor cytotoxicity in HEK293 cells - 8 hour (AID 1224884); note: nearly all actives have a fitted effect of over 35% in size; note: potency is the fitted concentration of half-maximal effect
Procedure, shortened: (§1)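 Seeding of HEK293 cells together with cytotoxicity dye preceded a 5 h incubation at 37 C/5% CO2. Test compounds in DMSO were then added and fluorescence monitored across 40 h.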

[2] = qHTS RealTime-Glo MT Cell Viability Assay in HEK293 cells - 24 hour (AID 1224886); note: nearly all actives have a fitted effect of over 50% in size; note: potency is the fitted concentration of half-maximal effect; for activity change, negative = cytotoxicity: top concentration of the series differs between compounds
Procedure, shortened: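 Homogeneous bioluminescent viability format in HEK293 cells (600 cells/well). Following 5 h at 37 C/5% CO2, 23 nL compound was pintooled; the signal was measured repeatedly during 40 h incubation.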

[3] = qHTS RealTime-Glo MT Cell Viability Assay in HEK293 cells - 8 hour (AID 1224887); note: nearly all actives have a fitted effect of over 50% in size; note: potency is the fitted concentration of half-maximal effect; for activity change, negative = cytotoxicity: top concentration of the series differs between compounds
Procedure, shortened: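 Tox21 screen in HEK293 using RealTime-Glo MT chemistry, with cells and reagent co-dispensed. Luminescence proportional to viable cell number was captured at intervals during 40 h compound exposure at 37 C.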

[4] = A CellTox Green Cytotoxicity Assay to monitor cytotoxicity in HEK293 cells - 16 hour (AID 1224888); note: nearly all actives have a fitted effect of over 35% in size; note: potency is the fitted concentration of half-maximal effect
Procedure, shortened: as §1

[5] = qHTS assay to identify small molecule antagonists of the androgen receptor (AR) signaling pathway using the MDA cell line in the presence of 0.5 nM R1881 - cell viability counter screen (AID 1259242); note: nearly all actives have a fitted effect of over 45% in size; note: potency is the fitted concentration of half-maximal effect
Procedure, shortened: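 R1881 at 0.5 nM final stimulated MDA-kb2 cells during 16 hr compound treatment at 37C. Cytotoxicity read: CellTiter-Fluor fluorescence after 30 min.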

[6] = qHTS RealTime-Glo MT Cell Viability Assay in HepG2 cells - 0 hour (AID 1224889); note: nearly all actives have a fitted effect of over 50% in size
Procedure, shortened: (§2)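 Cell number in HepG2 cultures estimated from NanoLuc luminescence generated by metabolic reduction of a prosubstrate by living cells. The homogeneous, nonlytic format allowed repeated reads at 0, 8, 16, 24, 32 and 40 h of compound exposure.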

[7] = A CellTox Green Cytotoxicity Assay to monitor cytotoxicity in HepG2 cells - 8 hour (AID 1224890); note: nearly all actives have a fitted effect of over 45% in size; note: potency is the fitted concentration of half-maximal effect
Procedure, shortened: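 Nonlytic assay: viable cells exclude the dye, so fluorescence scales with cell death. HepG2 at 600 cells/well, compounds added after 5 h, signal read across 40 h.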

[8] = target: Androgen receptor (Homo sapiens) (UniProt P10275); test: qHTS assay to identify small molecule antagonists of the androgen receptor (AR) signaling pathway using the MDA cell line in the presence of 0.5 nM R1881 (AID 1259243); note: nearly all actives have a fitted effect of over 50% in size; note: potency is the fitted concentration of half-maximal effect
Chain of Androgen receptor (Homo sapiens) (P10275 whole entry, looked up): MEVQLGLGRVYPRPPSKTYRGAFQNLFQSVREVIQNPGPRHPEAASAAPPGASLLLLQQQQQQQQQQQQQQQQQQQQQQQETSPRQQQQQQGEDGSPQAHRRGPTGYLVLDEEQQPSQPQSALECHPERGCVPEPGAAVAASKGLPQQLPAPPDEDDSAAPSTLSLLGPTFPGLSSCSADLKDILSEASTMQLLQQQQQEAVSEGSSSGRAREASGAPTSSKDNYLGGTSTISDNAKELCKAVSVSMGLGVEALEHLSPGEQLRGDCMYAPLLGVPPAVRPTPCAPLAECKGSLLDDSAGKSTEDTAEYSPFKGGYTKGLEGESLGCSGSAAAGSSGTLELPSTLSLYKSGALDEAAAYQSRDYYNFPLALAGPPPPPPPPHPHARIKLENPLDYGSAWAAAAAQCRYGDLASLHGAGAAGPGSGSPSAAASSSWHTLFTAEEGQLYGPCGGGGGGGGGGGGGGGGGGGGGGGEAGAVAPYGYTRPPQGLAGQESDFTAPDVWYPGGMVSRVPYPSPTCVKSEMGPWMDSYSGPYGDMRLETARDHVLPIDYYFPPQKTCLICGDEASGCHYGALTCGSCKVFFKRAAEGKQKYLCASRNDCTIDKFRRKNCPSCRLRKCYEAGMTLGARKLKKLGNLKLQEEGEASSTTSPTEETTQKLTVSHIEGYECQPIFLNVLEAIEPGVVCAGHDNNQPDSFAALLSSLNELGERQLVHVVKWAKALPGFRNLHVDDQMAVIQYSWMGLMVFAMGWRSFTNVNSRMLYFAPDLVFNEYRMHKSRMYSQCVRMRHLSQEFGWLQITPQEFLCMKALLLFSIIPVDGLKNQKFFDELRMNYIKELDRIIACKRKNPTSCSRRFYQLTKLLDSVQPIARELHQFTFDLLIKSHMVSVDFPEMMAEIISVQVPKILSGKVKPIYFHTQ
Procedure, shortened: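 We exposed MDA-kb2 cells to compounds under 0.5 nM R1881 stimulation for 16 hr at 37C and quantified MMTV-driven luciferase by luminescence.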

[9] = qHTS assay to identify small molecule antagonists of the estrogen receptor alpha (ER-alpha) signaling pathway using the BG1 cell line in the presence of 0.1 nM 17-beta-estradiol - cell viability counter screen (AID 1259241); note: nearly all actives have a fitted effect of over 40% in size; note: potency is the fitted concentration of half-maximal effect
Procedure, shortened: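 Live-cell protease activity (CellTiter-Fluor fluorescence, 30 min) was read in the same wells after VM7Luc4E2 cells had been exposed to compounds with 0.1 nM 17beta-estradiol for 22 hr at 37C.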

[10] = qHTS RealTime-Glo MT Cell Viability Assay in HepG2 cells - 16 hour (AID 1224885); note: nearly all actives have a fitted effect of over 50% in size; note: potency is the fitted concentration of half-maximal effect
Procedure, shortened: as §2
% is set by controls: 0 for no effect and ±100 for the full control effect.

CCCCCCCCCCCCCCNCCO
active: Potency [1] 21.3 µM | Potency [2] 15.1 µM | Potency [3] 23.9 µM | Potency [4] 21.3 µM
inactive: Potency [5]

CCC(C)(C)c1cc(O)c(C(C)(C)CC)cc1O
active: Potency [2] 21.9 µM | Potency [3] 21.9 µM | Potency [8] 17.2 µM
inactive: Potency [1] | Potency [6] | Potency [7]

CC(=O)OC(OC(C)=O)c1ccc([N+](=O)[O-])o1
inactive: Potency [1] | Potency [6] | Potency [7]
active: Potency [2] 44.4 µM | Potency [9] 55.4 µM

COc1cccc(CCc2ccccc2OCC(CN(C)C)OC(=O)CCC(=O)O)c1 (stereo unspecified)
inactive: Potency [1] | Potency [3] | Potency [4] | Potency [6] | Potency [7] | Potency [9] | Potency [5]

CCCCCCC(C)Nc1ccc(Nc2ccccc2)cc1 (stereo unspecified)
active: Potency [2] 21.9 µM | Potency [3] 19.5 µM
inactive: Potency [1] | Potency [4] | Potency [7] | Potency [5]

CC(C)c1cccc(C(C)C)c1N1C(=O)c2ccc(O)cc2C1=O
active: Potency [7] 38.9 µM
inactive: Potency [1] | Potency [3] | Potency [4] | Potency [6] | Potency [9] | Potency [5]

CC(C)(c1cc(Br)c(OCCO)c(Br)c1)c1cc(Br)c(OCCO)c(Br)c1
active: Potency [2] 12 µM | Potency [8] 23.8 µM
inactive: Potency [1] | Potency [6] | Potency [7]

CCc1c(Br)c(Br)c(Br)c(Br)c1Br
inactive: Potency [1] | Potency [2] | Potency [3] | Potency [6] | Potency [7] | Potency [9] | Potency [5] | Potency [8]

Clc1cc(Cl)c(-c2c(Cl)c(Cl)cc(Cl)c2Cl)cc1Cl
inactive: Potency [1] | Potency [3] | Potency [4] | Potency [7] | Potency [9] | Potency [5] | Potency [8]

c1cc2c3c(c1)ccc1cccc(c13)C2
inactive: Potency [2] | Potency [6] | Potency [7] | Potency [9] | Potency [5]
active: Potency [1] 56.1 µM

CCCCCCOc1ccc(O)cc1
inactive: Potency [1] | Potency [4] | Potency [6] | Potency [9] | Potency [5]
active: Potency [2] 0.0617 µM | Potency [7] 24.5 µM

CCCCCCCCCCOCC(O)CN (stereo unspecified)
inactive: Potency [9]
active: Potency [10] 16.9 µM | Potency [2] 23.9 µM | Potency [3] 23.9 µM | Potency [4] 26.8 µM | Potency [7] 26.8 µM

CCCCCCCCCCCCCC[n+]1ccccc1
active: Potency [1] 54.9 µM | Potency [4] 54.9 µM | Potency [7] 49 µM | Potency [5] 24.3 µM
inactive: Potency [6]

CCN=C1C=CC(=C(c2ccc(N(CC)CC)cc2)c2ccc(N(CC)CC)cc2)c2ccccc21
active: Potency [10] 19.4 µM | Potency [2] 7.71 µM | Potency [3] 17.3 µM | Potency [4] 19.4 µM | Potency [5] 2.71 µM | Potency [8] 0.608 µM

O=C(c1ccccc1)c1cc(Cl)ccc1O
inactive: Potency [1] | Potency [6] | Potency [7] | Potency [9] | Potency [5]

CCCCCCOc1cc(C)c(O)c(C)c1C
active: Potency [4] 44.2 µM | Potency [7] 35.1 µM
inactive: Potency [6] | Potency [9] | Potency [5]

CC(=O)c1ccccc1N
inactive: Potency [1] | Potency [4] | Potency [6] | Potency [7] | Potency [5]

O[C@@H](c1cc(C(F)(F)F)nc2c(C(F)(F)F)cccc12)[C@H]1CCCCN1
active: Potency [2] 7.56 µM | Potency [3] 7.56 µM | Potency [7] 26.8 µM
inactive: Potency [9]

C=CC(=O)OCCOCC(CC)(COCCOC(=O)C=C)COCCOC(=O)C=C
inactive: Potency [1] | Potency [6] | Potency [7]
active: Potency [9] 14.3 µM

S=P(N1CC1)(N1CC1)N1CC1
inactive: Potency [10] | Potency [3] | Potency [4] | Potency [6] | Potency [7] | Potency [9] | Potency [5]

O=C(O)CCCCCCC(=O)O
inactive: Potency [10] | Potency [2] | Potency [3] | Potency [4] | Potency [6] | Potency [7] | Potency [9] | Potency [5]

CC(C)(C)c1cc(CCC(=O)NCCCCCCNC(=O)CCc2cc(C(C)(C)C)c(O)c(C(C)(C)C)c2)cc(C(C)(C)C)c1O
inactive: Potency [1] | Potency [6] | Potency [7] | Potency [9] | Potency [5] | Potency [8]

CS(C)(=O)=O
inactive: Potency [10] | Potency [2] | Potency [6] | Potency [7] | Potency [9] | Potency [5]

CCCCCCCCCCCCN(CCO)CCO
active: Potency [10] 48.8 µM | Potency [5] 60.9 µM | Potency [8] 48.4 µM
inactive: Potency [9]

CC(C)OC(=O)c1cc(C(=O)OC(C)C)cc([N+](=O)[O-])c1
inactive: Potency [10] | Potency [4] | Potency [6] | Potency [7] | Potency [9] | Potency [5]

O=C1Nc2ccc(Cl)cc2[C@@](C#CC2CC2)(C(F)(F)F)O1
active: Potency [2] 23.9 µM
inactive: Potency [6] | Potency [9] | Potency [5]

O=C(NO)c1ccccc1
inactive: Potency [3] | Potency [6] | Potency [9] | Potency [5] | Potency [8]

C/C=C/C(=O)Oc1c(CCCCCC(C)C)cc([N+](=O)[O-])cc1[N+](=O)[O-]
active: Potency [10] 21.9 µM | Potency [2] 19.5 µM | Potency [9] 27.3 µM | Potency [5] 15.4 µM
inactive: Potency [7]

Cc1cc2c(C(C)C)c(O)c(O)c(C=O)c2c(O)c1-c1c(C)cc2c(C(C)C)c(O)c(O)c(C=O)c2c1O
active: Potency [4] 16.9 µM
inactive: Potency [6] | Potency [7] | Potency [9]

C/C=C/C=N/NC(=O)c1ccncc1
inactive: Potency [3] | Potency [6] | Potency [7] | Potency [9] | Potency [5]

CC(C)C(=O)OCc1ccccc1
inactive: Potency [10] | Potency [6] | Potency [9] | Potency [5]

CCCCCCCCCCCCCc1ccccc1
inactive: Potency [1] | Potency [3] | Potency [6] | Potency [7] | Potency [9] | Potency [5]

CC1(C)C(=O)N(CO)C(=O)N1CO
inactive: Potency [10] | Potency [2] | Potency [6] | Potency [7] | Potency [9] | Potency [5]

O=C(O)c1cccc(Cl)n1
inactive: Potency [10] | Potency [2] | Potency [3] | Potency [6] | Potency [7] | Potency [5] | Potency [8]

Cc1ccc(N)cc1O
active: Potency [9] 61.1 µM
inactive: Potency [10] | Potency [3] | Potency [6] | Potency [7] | Potency [5]

CCC(=O)OCCc1ccccc1
inactive: Potency [1] | Potency [4] | Potency [6] | Potency [7] | Potency [9] | Potency [5]

NC1(c2ccc(-c3nc4ccn5c(=O)[nH]nc5c4cc3-c3ccccc3)cc2)CCC1
inactive: Potency [6] | Potency [7]
active: Potency [10] 23.9 µM | Potency [2] 3.01 µM | Potency [3] 10.7 µM | Potency [5] 33.5 µM

O=C1NCN(c2ccccc2)C12CCN(CCCC(c1ccc(F)cc1)c1ccc(F)cc1)CC2
inactive: Potency [1] | Potency [6]
active: Potency [7] 10.7 µM | Potency [9] 13.3 µM | Potency [5] 29.8 µM

CN(C)c1ccc(N=NS(=O)(=O)O)cc1
inactive: Potency [1] | Potency [4] | Potency [7]
active: Potency [3] 34.5 µM | Potency [5] 27.3 µM | Potency [8] 22.9 µM

CC(C)=CCCC(C)O (stereo unspecified)
inactive: Potency [10] | Potency [2] | Potency [3] | Potency [4] | Potency [6] | Potency [7] | Potency [9] | Potency [5] | Potency [8]

O=C(Oc1ccccc1)c1cccc(C(=O)Oc2ccccc2)c1
inactive: Potency [10] | Potency [6] | Potency [7] | Potency [5] | Potency [8]

S=C(SSSSSSC(=S)N1CCCCC1)N1CCCCC1
inactive: cytotoxicity increase [1] -0.556% [at 15.8 µM] | activity change [4] 19.1% [at 15.8 µM, active compounds read high] | activity change, negative = cytotoxicity [6] -21.4% [at 15.8 µM] | cytotoxicity increase [7] -7.66% [at 15.8 µM] | viability change, negative = cytotoxic [5] -10.8% [at 19 µM]

C=C1C(C)(C)[C@@]2(Cl)C(Cl)[C@]1(Cl)C(Cl)(Cl)C2(Cl)Cl (stereo partly specified)
inactive: Potency [6] | Potency [7] | Potency [9] | Potency [5]
active: Potency [3] 53.9 µM | Potency [8] 60 µM

CN1CCN(C2Cc3ccccc3Sc3ccc(Cl)cc32)CC1 (stereo unspecified)
active: Potency [1] 19 µM | Potency [8] 29.8 µM
inactive: Potency [3] | Potency [6] | Potency [9]

Cc1c(-c2ccc(O)cc2)n(Cc2ccc(OCCN3CCCCCC3)cc2)c2ccc(O)cc12
inactive: Potency [6]
active: Potency [10] 23.9 µM | Potency [2] 2.68 µM | Potency [3] 2.39 µM | Potency [4] 23.9 µM | Potency [5] 29.8 µM

C=C[C@](C)(O)CC[C@@H]1[C@@]2(C)CCCC(C)(C)[C@@H]2CC[C@@]1(C)O
inactive: Potency [6] | Potency [9] | Potency [5]
active: Potency [2] 21.9 µM | Potency [7] 54.9 µM

CNCC[C@H](Oc1cccc2ccccc12)c1cccs1
inactive: Potency [9]
active: Potency [10] 23.9 µM | Potency [2] 23.9 µM | Potency [5] 26.6 µM
